Source: PubChem (several laboratories)
In the library only some 3.5% were active in any assay of this set; here they are far more common.
BoNT F protease: BoNT/F light chain protease inhibitors, primary screen, biochemical, flow cytometry, MLPCN library; Botulinum neurotoxin type F light chain protease (Clostridium botulinum); Multiplex microsphere protease cleavage assay; inhibition, % at 10 µM; 0.22% of 360,000 active; in the data active means inhibition above about 35%, passing the limit was not always enough; inconclusive means no clear call, values can overlap the other calls; further: plate controls were buffer without enzyme for full effect and enzyme alone for no effect
BoNT A protease: BoNT/A light chain protease inhibitors, primary screen, biochemical, flow cytometry, MLPCN library. multiplex microsphere protease substrate cleavage. 0.17% of 360,000 active. inhibition, % at 10 µM. Botulinum neurotoxin type A light chain protease (Clostridium botulinum A str. ATCC 3502); further: plate controls were buffer without enzyme for full effect and enzyme alone for no effect
BH1578 lux ind: inducers of Vibrio cholerae quorum light production without autoinducers, primary screen, BH1578 luxS cqsA deficient, single point | V. cholerae BH1578 lux reporter, luminescence, 6 h | activation, % at 18.7 µM | 0.16% of 350,000 active; in the data active means activation mostly above about 9.7%, no sharp cut-off; inconclusive means no clear call, values can overlap the other calls; inactive means mostly below about 3.7%
Anthrax LF prot: Bacillus anthracis LF protease inhibitors, primary screen, biochemical, multiplex microsphere, MLPCN library | multiplex microsphere protease cleavage assay | Lethal factor (Bacillus anthracis), P15917 | 0.12% of 360,000 active | inhibition, % at 10 µM; further: plate controls were buffer without enzyme for full effect and enzyme alone for no effect
Bead autofluor: flagged as autofluorescent in microsphere protease counterscreen; compound autofluorescence counterscreen, microsphere flow cytometry; hits give high values; fluorescence intensity (test concentration not listed); 3.1% of 360,000 active; AID 624483; in the data active means fluorescence intensity above about 16000; inconclusive means no clear call, values can overlap the other calls
* = called active by the depositor; i = inactive; ? = inconclusive; nt = no result shown. Unless noted, no stated cut-off is given here; in the data, active means inhibition above about 30%; inconclusive means no clear call, values can overlap the other calls; inactive means below that.

SMILES | BoNT F protease | BoNT A protease | BH1578 lux ind | Anthrax LF prot | Bead autofluor
O=C(O)COCc1nc2ccccc2[nH]1 | -0.7 | -2.7 | i | 1.9 | 25242*
COc1cc(CN2CCN(c3cccc(C)c3C)CC2)cc(Br)c1O | -9.2 | ? | i | -5.2 | 23780*
COC(=O)CSc1nnc(-c2ccncc2)o1 | 19.0 | ? | i | 3.1 | 16743*
NC(=O)c1cc(S(=O)(=O)NC2CCCCC2)co1 | -2.6 | ? | i | -2.2 | 22647*
O=C(Nc1ccc(Cl)cc1)N1CCC(c2nc(-c3cccs3)no2)CC1 | -2.2 | ? | i | -2.8 | 24323*
Cc1ccc(S(=O)(=O)NCc2cn3ccccc3n2)c(C)c1 | -1.1 | 0.7 | -2.7 | -2.7 | 5526
Cc1cc(N2C(=O)C(O)=C(C(=O)c3cccs3)C2c2ccc(F)cc2)no1 (stereo unspecified) | -1.6 | -0.3 | -0.4 | -5.8 | 5894
COc1ccc(NC(=O)CSc2nnc(-c3cccnc3)o2)cc1 | 8.7 | 5.2 | 1.4 | -0.7 | 21010*
CC1Cc2ccccc2N1CC(=O)NC(=O)NC1CCCC1 (stereo unspecified) | -1.5 | 0.2 | -1.4 | -1.5 | 3291
O=C1N=C(N2CCCC2)S/C1=C\C=C\c1ccccc1 | 40.8* | 4.5 | -0.6 | 2.9 | 4230
CCc1nnc2sc(-c3ccc(NC(=O)c4ccco4)cc3)nn12 | -3.2 | -1.9 | -1.8 | -0.9 | 16661*
Cn1nc(C2CC2)cc1NC(=O)C1(C)CCN1C(=O)Cc1ccc(-c2ccccc2)cc1 (stereo unspecified) | 0.1 | -0.3 | i | 3.4 | 3612
CCOC(=O)c1c(C)n(C)c2ccc(OCC(O)Cn3nc(C)cc3C)cc12 (stereo unspecified) | -3.4 | -0.2 | i | -4.9 | 16244*
O=C(CC1(c2ccc(Cl)cc2)C2CC3CC(C2)CC1C3)NCCO (stereo unspecified) | 2.8 | -0.6 | -1.1 | -1.7 | 3868
Cc1cc(NC(=O)c2cnn3c(C(F)(F)F)cc(-c4ccc(Br)cc4)nc23)no1 | -0.6 | 0.2 | i | -1.0 | 23282*
O=C(Oc1ccccc1)N1CCN(c2ccccc2F)CC1 | 38.2* | -2.4 | -0.4 | -0.6 | 3580
COc1ccc(CNC(=O)c2cc(-c3ccco3)on2)cc1 | 2.9 | 1.7 | -0.2 | 0.8 | 20809*
CNC(=O)c1cc(NC(=O)CCn2nc(-c3ccc(C)cc3)c3ccccc3c2=O)ccc1OC | nt | nt | -0.4 | nt | nt
Cc1cc2nc(-c3cccnc3SCC(=O)NCc3ccco3)[nH]c2cc1C | 2.5 | 3.4 | i | 2.4 | 22154*
COc1ccccc1-n1cnnc1SCC(=O)c1cc(C)n(Cc2cccs2)c1C | -0.7 | -0.8 | -5.3 | -0.9 | 17083*
CS(=O)(=O)N1CCN(C(=O)c2csc3ccccc23)CC1 | -3.8 | -3.0 | i | -0.7 | 24374*
CC1(C)CC(=O)C(C=NCC(O)c2ccccc2)=C(O)C1 (stereo unspecified) | -3.8 | -3.0 | 0.6 | -1.4 | 20941*
Cc1cccc(C)c1NC(=O)c1cc2c(=O)c3ccccc3oc2nc1C(F)(F)F | -9.7 | -3.7 | -0.7 | 0.9 | 11142
CCOC(=O)c1c2c3c(cccc3[nH]c1=O)C(=O)c1ccccc1-2 | 3.7 | 3.8 | -0.3 | 5.5 | 3588
CCCCn1c(N)c(N(CC(C)C)C(=O)C2CCN(S(=O)(=O)c3ccc(C)cc3C)CC2)c(=O)[nH]c1=O | nt | nt | i | nt | nt
SMILES | BoNT F protease | BoNT A protease | BH1578 lux ind | Anthrax LF prot | Bead autofluor
CN(Cc1ccccc1)C(=O)C1CCN(S(=O)(=O)c2ccc(-n3cnnn3)cc2)CC1 | -0.6 | -0.5 | -1.5 | 2.2 | 5996
Cc1cccc(OCCCC(=O)NCc2ccco2)c1 | -1.4 | ? | i | 1.3 | 17050*
NC(=O)CNC1CC(=O)N(CCc2ccccc2)C1=O (stereo unspecified) | 0.4 | 0.3 | 0.7 | -2.4 | 23483*
Cc1ccc(S(=O)(=O)/N=C(\Sc2ccccc2)c2ccccc2)cc1 | -5.5 | -1.9 | -0.5 | 0.0 | 24784*
CCCOc1ccccc1NC(=O)CC1Nc2ccccc2NC1=O (stereo unspecified) | -8.3 | -5.4 | -0.2 | -1.7 | 21938*
CCn1c(SCC(=O)OC)nnc1-c1ccc(C)cc1 | -1.6 | -1.3 | -0.3 | 3.7 | 4594
CC(/C=C/c1ccco1)=N\NC(=O)c1cc(C)[nH]n1 | -0.2 | ? | i | -4.7 | 23188*
Cc1cc(C(=O)NCC(c2ccco2)N(C)C)no1 (stereo unspecified) | 1.2 | 1.9 | -5.6 | -3.8 | 19860*
Cc1cccc(-n2c(=O)c3ccccc3n3c(=S)[nH]nc23)c1C | 0.7 | 1.2 | -0.4 | -1.5 | 4473
O=S1(=O)N=C(Nc2nncs2)c2ccccc21 | 2.6 | ? | -2.0 | -4.1 | 22257*
CCN(CC(=O)Nc1c(F)cccc1F)C(=O)C1Cc2ccccc2CN1S(=O)(=O)CC (stereo unspecified) | -70.7 | -49.0 | i | -10.8 | 16229*
CCc1ccc([C@@H]2CC=C(C(=O)O)[C@H](c3ccccc3F)N2S(=O)(=O)c2ccc(C)cc2)cc1 | -10.5 | 0.0 | i | -6.1 | 2982
COc1ccccc1CCNC1CCCCCC1 | -16.0 | 0.4 | -2.1 | -0.7 | 2899
CCCn1nnnc1NC(=O)COc1ccc(Cl)c(C)c1 | 0.3 | -0.9 | -0.3 | 0.9 | 2528
c1ccc(CSc2nncn2-c2ccccn2)cc1 | -1.5 | 0.8 | 1.3 | -1.0 | 22351*
OCC1(Cc2ccccc2F)CCCN(Cc2c(F)ccc(F)c2F)C1 (stereo unspecified) | ? | 3.3 | -1.5 | 5.5 | 4119
Cc1nc(-c2ccccc2)cs1 | 3.9 | 3.1 | -14.3 | -1.0 | 21622*
O=C(COc1cccc(C(F)(F)F)c1)Nc1cccc(S(=O)(=O)NC2=NCCCCC2)c1 | -5.9 | 0.0 | i | 3.5 | 3854
COC(=O)C1CCN(C(=O)CN2C(=O)NC(CC(C)C)C2=O)CC1 (stereo unspecified) | 2.9 | 0.0 | -0.7 | -7.3 | 2650
COC(=O)c1ccc(OC(=O)C2CC(=O)N(c3cccc(C)c3)C2)cc1 (stereo unspecified) | -3.1 | ? | i | -2.7 | 16757*
CC1CN(CCc2ccccc2)c2nc3c(c(=O)n(C)c(=O)n3C)n2C1 (stereo unspecified) | -6.3 | 0.0 | i | -2.0 | 4459
Cn1c(=O)c2c(ncn2CCCc2ccccc2)n(C)c1=O | 4.1 | 3.3 | -2.0 | -12.7 | 20359*
O=S(=O)(c1cccc(-c2cn3ccccc3n2)c1)N1CCCCC1 | -9.3 | -0.7 | 1.9 | -4.2 | 5858
O=S(=O)(c1ccc(-c2cn3ccccc3n2)cc1)N1CCOCC1 | -10.4 | -8.7 | i | 1.2 | 22528*
O=C(CN1CCN(c2ccccc2F)CC1)NCc1ccccc1 | 14.4 | 0.8 | i | -11.3 | 3812
COC(=O)c1ccc(C(NC(=O)c2cccnc2)NC(=O)c2cccnc2)cc1 | 3.3 | 0.1 | -0.5 | -8.4 | 4281
Cc1ccc2c(c1)-c1cc(C)ccc1C2=O | 3.6 | 0.7 | 0.0 | -1.8 | 3696
COC(=O)[C@]1(CC(C)C)N[C@H](c2ccc(-c3ccc(Cl)c(Cl)c3)cc2)[C@@H]2C(=O)N(C)C(=O)[C@@H]21 | -2.7 | 0.1 | 0.0 | -5.8 | 3662
CSCCC1NC2(C(=O)Nc3c(Cl)cccc32)[C@@H]2C(=O)N(C3CCCC3)C(=O)[C@H]12 (stereo partly specified) | 2.4 | 1.8 | i | -2.1 | 21812*
O=C(CSc1nnc(Cn2c(=O)sc3ccccc32)n1-c1ccccc1)N1CCOCC1 | -1.3 | 0.5 | -4.2 | -0.7 | 9271
